Measurements as given in PubChem BioAssay (NCATS).
Inconclusive results are not listed. Active and inactive are the calls of the source. The call rests on the fitted dose curve; in most records, active means well fitted inhibition curve with a large enough effect; inconclusive means small, poorly fitted or top-dose-only effect; inactive means flat fitted curve, though single readings scatter. Peptide text beside a SMILES is read from it.

Assays:
Assay in all cases: qHTS profiling for inhibitors of Plasmodium falciparum proliferation (AID 504749); further: nearly all actives have a fitted effect of over 60% in size
Conditions in all cases: P. falciparum in erythrocytes, SYBR Green DNA, 72 h; series mostly up to 28.7 µM
[1] = system: CP215
How it was run: (§1)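 Parasite proliferation within erythrocytes, 72 h exposure. Endpoint: SYBR Green I fluorescence after overnight lysis at room temperature. Controls: 0.29 uM artemisinin, DMSO.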

[2] = system: CP217
How it was run: as §1

[3] = system: CP237
How it was run: as §1

[4] = system: CP238
How it was run: as §1

[5] = system: CP247
How it was run: as §1

[6] = system: CP250
How it was run: as §1

[7] = system: CP252
How it was run: as §1

[8] = system: CP256
How it was run: as §1

[9] = system: CP260
How it was run: as §1

[10] = system: CP262
How it was run: as §1

[11] = system: CP265
How it was run: as §1

[12] = system: CP266
How it was run: as §1

[13] = system: CP268
How it was run: as §1

[14] = system: CP269
How it was run: as §1

[15] = system: CP286
How it was run: as §1

[16] = system: CP291
How it was run: as §1

[17] = system: CP297
How it was run: as §1

[18] = system: CP305
How it was run: as §1

[19] = system: CP315
How it was run: as §1

[20] = system: CP325
How it was run: as §1

Measured: Potency
Potency means the concentration at half of the fitted maximal effect.

CS(=O)(=O)OCCCCOS(C)(=O)=O
inactive: [1] | [2] | [3] | [4] | [5] | [6] | [7] | [8] | [9] | [10] | [11] | [12] | [13] | [14] | [15] | [16] | [17] | [18] | [19] | [20]

COC(=O)C1=C(C)NC(C)=C(C(=O)OCCCN2CCC(c3ccccc3)(c3ccccc3)CC2)C1c1cccc([N+](=O)[O-])c1 (stereo not given)
active: [1] 6.75 µM | [2] 3.55 µM | [3] 2.82 µM | [4] 8.91 µM | [5] 6.31 µM | [6] 7.08 µM | [7] 5.01 µM | [8] 7.08 µM | [9] 2.82 µM | [10] 6.01 µM | [11] 7.94 µM | [12] 9.53 µM | [13] 9.53 µM | [14] 4.78 µM | [15] 2.82 µM | [16] 6.75 µM | [17] 4.78 µM | [18] 7.57 µM | [19] 9.53 µM | [20] 6.01 µM

O=C(O)c1cccnc1Nc1cccc(C(F)(F)F)c1
inactive: [1] | [2] | [3] | [4] | [5] | [6] | [7] | [8] | [9] | [10] | [11] | [12] | [13] | [14] | [15] | [16] | [17] | [18] | [19] | [20]

CCOC(=O)c1c(C)n(C)c2ccc(O)cc12
inactive: [1] | [2] | [3] | [4] | [5] | [6] | [7] | [8] | [9] | [10] | [11] | [12] | [13] | [14] | [15] | [16] | [17] | [18] | [19] | [20]

C[C@]12CCC(=O)C=C1CC[C@@H]1[C@H]2[C@@H](O)C[C@@]2(C)[C@H]1CC[C@]2(O)C(=O)CO
inactive: [1] | [2] | [3] | [4] | [5] | [6] | [7] | [8] | [9] | [10] | [11] | [12] | [13] | [14] | [15] | [16] | [17] | [18] | [19] | [20]

Cc1ccc(C)c(OCCCC(C)(C)C(=O)O)c1
inactive: [1] | [2] | [3] | [4] | [5] | [6] | [7] | [8] | [9] | [10] | [11] | [12] | [13] | [14] | [15] | [16] | [17] | [18] | [19] | [20]

Nc1cc(C(Cl)=C(Cl)Cl)c(S(N)(=O)=O)cc1S(N)(=O)=O
inactive: [1] | [2] | [3] | [4] | [5] | [6] | [7] | [8] | [9] | [10] | [11] | [12] | [13] | [14] | [15] | [16] | [17] | [18] | [19] | [20]

CCCCc1ccc2nc(NC(=O)OC)[nH]c2c1
inactive: [1] | [2] | [3] | [4] | [5] | [6] | [7] | [8] | [9] | [10] | [11] | [12] | [13] | [14] | [15] | [16] | [17] | [18] | [19] | [20]

N[C@@H](Cc1cc(I)c(Oc2cc(I)c(O)c(I)c2)c(I)c1)C(=O)O
inactive: [1] | [2] | [3] | [4] | [5] | [6] | [7] | [8] | [9] | [10] | [11] | [12] | [13] | [14] | [15] | [16] | [17] | [18] | [19] | [20]

CC1(C)NC(=O)N(c2ccc([N+](=O)[O-])c(C(F)(F)F)c2)C1=O
inactive: [1] | [2] | [3] | [4] | [5] | [6] | [7] | [8] | [9] | [10] | [11] | [12] | [13] | [14] | [15] | [16] | [17] | [18] | [19] | [20]

Cc1cc2c(s1)Nc1ccccc1N=C2N1CCN(C)CC1
inactive: [1] | [2] | [3] | [4] | [5] | [6] | [7] | [8] | [9] | [10] | [11] | [12] | [13] | [14] | [15] | [16] | [17] | [18] | [19] | [20]

Nc1ccc(S(N)(=O)=O)cc1
inactive: [1] | [2] | [3] | [4] | [5] | [6] | [7] | [8] | [9] | [10] | [11] | [12] | [13] | [14] | [15] | [16] | [17] | [18] | [19] | [20]

COc1cc(OC)c(C(=O)CCCN2CCCC2)c(OC)c1
inactive: [1] | [2] | [3] | [4] | [5] | [6] | [7] | [8] | [9] | [10] | [11] | [12] | [13] | [14] | [15] | [16] | [17] | [18] | [19] | [20]

Nc1ccn([C@@H]2O[C@H](CO)[C@@H](O)C2O)c(=O)n1 (stereo not given in full)
inactive: [1] | [2] | [3] | [4] | [5] | [6] | [7] | [8] | [9] | [10] | [11] | [12] | [13] | [14] | [15] | [16] | [17] | [18] | [19] | [20]

Cc1cc2cc3c(C)cc(=O)oc3c(C)c2o1
inactive: [1] | [2] | [3] | [4] | [5] | [6] | [7] | [8] | [9] | [10] | [11] | [12] | [13] | [14] | [15] | [16] | [17] | [18] | [19] | [20]

CCCOc1ccc2nc(NC(=O)OC)[nH]c2c1
inactive: [1] | [2] | [3] | [4] | [5] | [6] | [7] | [8] | [9] | [10] | [11] | [12] | [13] | [14] | [15] | [16] | [17] | [18] | [19] | [20]

O=P(O)(O)C(O)(Cn1ccnc1)P(=O)(O)O
inactive: [1] | [2] | [3] | [4] | [5] | [6] | [7] | [8] | [9] | [10] | [11] | [12] | [13] | [14] | [15] | [16] | [17] | [18] | [19] | [20]

O=C(O)c1cc(=O)c2c(OCC(O)COc3cccc4oc(C(=O)O)cc(=O)c34)cccc2o1
inactive: [1] | [2] | [3] | [4] | [5] | [6] | [7] | [8] | [9] | [10] | [11] | [12] | [13] | [14] | [15] | [16] | [17] | [18] | [19] | [20]

CC(C)(S)[C@@H](N)C(=O)O
inactive: [1] | [2] | [3] | [4] | [5] | [6] | [7] | [8] | [9] | [10] | [11] | [12] | [13] | [14] | [15] | [16] | [17] | [18] | [19] | [20]

COC(=O)[C@H](Cc1ccccc1)NC(=O)[C@@H](N)CC(=O)O (H-Asp-Phe-OMe)
inactive: [1] | [2] | [3] | [4] | [5] | [6] | [7] | [8] | [9] | [10] | [11] | [12] | [13] | [14] | [15] | [16] | [17] | [18] | [19] | [20]

CCOc1cc(CC(=O)N[C@@H](CC(C)C)c2ccccc2N2CCCCC2)ccc1C(=O)O
inactive: [1] | [2] | [3] | [4] | [5] | [6] | [7] | [8] | [9] | [10] | [11] | [12] | [13] | [14] | [15] | [16] | [17] | [18] | [19] | [20]

O=C(O)CCNC(=O)c1ccc(N=Nc2ccc(O)c(C(=O)O)c2)cc1
inactive: [1] | [2] | [3] | [4] | [5] | [6] | [7] | [8] | [9] | [10] | [11] | [12] | [13] | [14] | [15] | [16] | [17] | [18] | [19] | [20]

CCC1=C(C)CN(C(=O)NCCc2ccc(S(=O)(=O)NC(=O)NC3CCC(C)CC3)cc2)C1=O (stereo not given)
inactive: [1] | [2] | [3] | [4] | [5] | [6] | [7] | [8] | [9] | [10] | [11] | [12] | [13] | [14] | [15] | [16] | [17] | [18] | [19] | [20]

CC1(C)CCC(C)(C)c2cc(NC(=O)c3ccc(C(=O)O)cc3)ccc21
inactive: [1] | [2] | [3] | [4] | [5] | [6] | [7] | [8] | [9] | [10] | [11] | [12] | [13] | [14] | [15] | [16] | [17] | [18] | [19] | [20]

Nc1cccc2c1CN(C1CCC(=O)NC1=O)C2=O (stereo not given)
inactive: [1] | [2] | [3] | [4] | [5] | [6] | [7] | [8] | [9] | [10] | [11] | [12] | [13] | [14] | [15] | [16] | [17] | [18] | [19] | [20]

N=C(N=C(N)N)N1CCOCC1
inactive: [1] | [2] | [3] | [4] | [5] | [6] | [7] | [8] | [9] | [10] | [11] | [12] | [13] | [14] | [15] | [16] | [17] | [18] | [19] | [20]
